# Assay outcomes: PubChem, National Center for Advancing Translational Sciences (NCATS)
# CBFb RUNX1 block: CBF-beta/RUNX1 interaction disruption. Q01196+Q13951. AlphaScreen CBFb-His/RUNX1-biotin binding, biochemical. AID 1477. Potency, µM (doses to about 59.8 µM), for inactives: at the top dose activity, negative = inhibition, most hits filed as inhibitors. 230,000 tested, under 10 active; note: % of control where 0% means no effect
#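 AlphaScreen proximity signal reports loss of binding between His-tagged CBF-beta and biotin-labelled RUNX1, each at 30 nM. Proteins are pre-associated for 20 minutes, compounds added for 15 minutes, then beads for 90 minutes, all at ambient temperature.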
# TCR act: T cell receptor activation. primary human leukocytes, anti-CD3, IL-2 HTRF, 48 h. Potency, µM (doses to about 9.22 µM), for the others: top-dose activation of IL-2 secretion, usual class: activators. 330,000 tested, under 10 active; note: % of control where 0% means no effect
#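 Compounds are tested in HTS on primary human leukocytes co-incubated with a-CD3 beads for 48 hr. IL-2 output is measured by time-resolved FRET.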
# a7 integrin act: activates integrin-mediated alleviation for muscular dystrophy | alpha7betagal myoblasts, beta-gal FDG fluorescence, 48 h | Potency, µM (titrated, usually from 38.3 µM), for the others: top-dose activation, usual class: activators | actives 0.064% (n = 350,000) | AID 624291;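 note: potency is the fitted concentration of half-maximal effect; 100% = response of the positive control SU9516; nearly all actives have a fitted effect of over 60% in size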
#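 Alpha7betagal+/- myoblasts (passage 13) were plated 16-24 hr, then exposed to compounds (1:260 dilution of DMSO stock) for 48 hours at 37C. After MPER lysis, β-galactosidase reporter activity was read as FDG fluorescence (ex 480/em 540) after 30 minutes.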
# TSHR antagonist: human thyrotropin receptor antagonism | P16473 | TSHR-expressing cells, TSH-stimulated cAMP HTRF, 2 h; hits give low values | activity change, negative = inhibition, % at 11.5 µM | actives 0.2% (n = 330,000) | AID 504810;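 active = activity change below a set negative limit, meaning inhibition stronger than a set level, cut at about -70% in these data; inconclusive = activity change between two set negative limits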; note: % is set by controls: 0 for no effect and ±100 for the full control effect
#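 TSHR-expressing cells, 200/well, pre-treated with compound, then stimulated with EC80 TSH (4nM final) for 2 hours at 37 deg C. cAMP measured by competitive HTRF: anti-cAMP cryptate antibody in lysis buffer plus cAMP-d2, read after 30 minutes at room temperature.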
# TSG101-PTAP inh: blocks PTAP/TSG101 interaction to inhibit HIV-1 budding. Q99816. Fluorescence polarization, FITC-PTAP peptide / Tsg101 binding. Potency, µM (highest dose often 115 µM), for the others: at the highest dose activity change, negative = inhibition, most hits filed as inhibitors. 340,000 tested, under 10 active. AID 493005; active = well fitted inhibition curve with a large enough effect in the main read-out, with a control signal flat, not every such curve was filed as active; inconclusive = small, poorly fitted or top-dose-only effect, or effect the other way, or a change in a side signal; inactive = no such curve, though single readings can be large or run the other way; note: potency is the fitted concentration of half-maximal effect; % of control where 0% means no effect
# Target sequence (Q99816 whole entry, looked up): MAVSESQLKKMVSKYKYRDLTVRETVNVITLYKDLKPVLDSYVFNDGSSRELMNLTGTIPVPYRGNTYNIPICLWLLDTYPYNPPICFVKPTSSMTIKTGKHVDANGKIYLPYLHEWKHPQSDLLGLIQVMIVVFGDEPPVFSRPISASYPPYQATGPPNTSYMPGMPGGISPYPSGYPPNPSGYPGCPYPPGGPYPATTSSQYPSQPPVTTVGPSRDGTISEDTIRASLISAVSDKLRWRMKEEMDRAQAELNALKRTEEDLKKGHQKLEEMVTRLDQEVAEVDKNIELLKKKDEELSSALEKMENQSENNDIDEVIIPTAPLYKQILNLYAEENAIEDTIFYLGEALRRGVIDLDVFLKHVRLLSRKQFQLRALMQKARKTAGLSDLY
#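 FP read-out: FITC-PTAP peptide, 50 nM final, binding Tsg101 binding domain, 10 uM final; 20 min, r.t.; 10 mM HEPES pH 7.5, 0.15 M NaCl, 0.01% Tween 20, 3 mM EDTA, 0.1 mM TCEP.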
# MBNL1-CUG inh: MBNL1-poly(CUG) RNA binding inhibition; TR-FRET MBNL1-His/biotin-(CUG)12 binding, 665/545 ratio; Potency, µM (highest dose often 57.5 µM), for the others: top-dose activity change, negative = inhibition, hits mostly inhibitors; actives 0.036% (n = 280,000); AID 2675; active = well fitted inhibition curve with a large enough effect in the signal ratio, with a control signal flat, not every such curve was filed as active; inconclusive = small, poorly fitted or top-dose-only effect, or effect the other way, or a change in a side signal; inactive = no such curve, though single readings can be large or run the other way; the % refers to the signal ratio; note: potency is the fitted concentration of half-maximal effect; % is set by controls: 0 for no effect and ±100 for the full control effect
#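 Compounds (final 92 nM to 58 uM) are added to His-tagged MBNL1 and biotin-(CUG)12, then terbium anti-His antibody and streptavidin-XL665 (5 nM final). After 60 min at room temperature, the 665/545 nm ratio is read.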
# An asterisk follows results filed as active; ? = inconclusive; nt = not tested or not shown; [ ] = dose if it differs, or a comment. In the library only some 0.26% were active in any assay of this set; here they are far more common. Unless noted, calls come from the whole dose curve; as a rule, active = well fitted curve in the direction sought with a large enough effect; inconclusive = small, poorly fitted or top-dose-only effect, or another doubt; inactive = no such curve, though single readings can be large; an effect the other way counts as inactive or inconclusive.
SMILES,CBFb RUNX1 block,TCR act,a7 integrin act,TSHR antagonist,TSG101-PTAP inh,MBNL1-CUG inh
CCc1c(C2(O)CCCCC2)[nH]c2ncccc12,nt,-9%,10µM*,-12,-2%,nt
CCCCNc1nnc(SCC(=O)c2c(N)n(CCC)c(=O)[nH]c2=O)s1,nt,nt,4µM*,-10,-10%,nt
CC(=O)OCON[N+]([O-])=NC1CCCCC1,0%,nt,nt,nt,nt,nt
CCCn1c(-c2cc(OC)c(OC)c(OC)c2)nc2c1c(=O)[nH]c(=O)n2Cc1ccccc1,nt,0%,13µM*,2,0%,-3%
CCCS(=O)(=O)N1CCCC(C(=O)NCCc2ccccc2)C1 (stereo unspecified),nt,-13%,4%,-8,-2%,0%
Cc1ccc(S(=O)(=O)Nc2ccccc2C(=O)Nc2nc(-c3ccc(F)cc3)cs2)cc1,-9%,4%[46.1 µM],-58%,?,-2%,-4%
CCC(=O)NC(c1cccs1)c1cc(Br)c2cccnc2c1O (stereo unspecified),nt,nt,nt,17,nt,nt
N#Cc1c(N)nc(SCC(=O)OCc2ccccc2)c(C#N)c1-c1ccco1,1%,nt,5%,-78*,-3%,10%
CC(=O)Nc1ccc(NC(=O)c2sc3nc4n(c(=O)c3c2C)CCCCC4)cc1,3%,-5%,12%,-6,-11%,8%
COc1ccc(NC=O)c(C(=O)CCNC(C)=O)c1,4%,nt,nt,nt,nt,nt
CN(C)S(=O)(=O)c1ccc(C(=O)Nc2ccc3c(c2)CCC3)cc1,nt,6%,-17%,3,-1%,1%
COc1ccc(NC(=O)Cc2c[nH]c3ccccc23)cc1S(=O)(=O)N1CCCCC1,-11%,-2%[46.1 µM],-7%,-75*,-1%,-4%
O=C(O)/C=C/c1ccc(S(=O)(=O)Nc2ccccc2C(=O)Nc2ccc(F)cc2)cc1,nt,-2%,-22%,-100*,-2%,9%
CO[C@H]1COC(=O)[C@@H](Cc2ccccc2)NC(=O)[C@@H](C)COC(=O)CCC[C@@H]1C,10%[13.1 µM],nt,nt,nt,nt,nt
N#C/C(=C\c1ccc(O)c([N+](=O)[O-])c1)c1nc2ccccc2s1,?,4%,-1%,?,-1%,?
O=C1CCCC=C1[C@@H](O)C1CCCCC1,1%[13.1 µM],nt,nt,nt,nt,nt
O=C(Nc1ccc(S(=O)(=O)Nc2nccs2)cc1)c1ccccc1OC(F)F,nt,2%,10µM*,-13,-3%,nt
Cc1c(C2(O)CCCCC2)[nH]c2ncccc12,nt,-3%,2%,-4,-1%,nt
CCCCNc1c(-c2cccc(-c3ccc(OC)cc3)c2)nc2ccc(C)cn12,nt,-9%,-43%,-83*,-3%,nt
O=c1oc(C2(O)CCCCC2)cc2ccc(/C=C/c3ccc(F)cc3)cc12,nt,5%,22%,-79*,0%,nt
CC(=O)OCC(NC(=O)C(COCc1ccccc1)NC(=O)OC(C)(C)C)C1OC(n2cc(C)c(=O)[nH]c2=O)C(OC(C)=O)C1OC(C)=O (stereo unspecified),2%,nt,nt,nt,nt,nt
Cc1cc(NC(=O)c2ccc(Cl)cc2Cl)no1,nt,-2%,1.4µM*,-4,-4%,4%
CN(NC(=O)c1ccco1)c1nc2ccccc2nc1C(F)(F)F,9%,6%,-10%,-76*,-6%,12%
CCOC(=O)C1=C(C)NC(C)=C(C(=O)OCC)C1c1c(F)c(F)c(F)c(F)c1F,nt,nt,nt,-16,nt,nt
CC1CCCCC12NC(=O)N(CC(=O)OCc1cccc(F)c1)C2=O (stereo unspecified),nt,-2%,10µM*,13,2%,nt
SMILES,CBFb RUNX1 block,TCR act,a7 integrin act,TSHR antagonist,TSG101-PTAP inh,MBNL1-CUG inh
CCCn1c(-c2ccc(F)cc2)nc2c(NCCN(C(C)C)C(C)C)nc(C)nc21,9%,nt,nt,nt,nt,nt
Nc1c(S(=O)(=O)O)cc(Nc2ccc(Nc3nc(Cl)nc(Nc4ccc(S(=O)(=O)O)cc4)n3)c(S(=O)(=O)O)c2)c2c1C(=O)c1ccccc1C2=O,nt,nt,nt,-30,nt,?
O=C(Nc1cccc(Cl)c1)Nn1cnnc1,2%,-4%,14%,4,1%,25µM*
Cc1c(C(=O)N2CCCCC2)c(S(=O)(=O)Nc2cccc(Br)c2)c(C)n1C,nt,13%,10µM*,13,-1%,0%
CC(C)c1ccc(NC(=O)CN2C(=O)c3ccccc3S2(=O)=O)cc1,nt,-3%,10µM*,11,1%,3%
C=CCNC(=O)c1ccc(NC(=O)C2=CSCCO2)cc1,nt,-1%,13%,-136*,-4%,20%
O=C1[C@H]2[C@H]3[C@H](O)[C@H](O)C/C(=N/OCc4ccccc4)[C@@H]3CC[C@@H]2C(=O)N1C1CCCCC1,4%[13.1 µM],nt,nt,nt,nt,nt
Fc1cc(F)c(C2SCCN2C(=S)Nc2cccc(C(F)(F)F)c2)c(F)c1 (stereo unspecified),9%,1%,-59%,-72*,0%,nt
O=C(CCCCCN1CCN(c2ccccc2-c2ccccc2)CC1)NC1CCCc2ccccc21 (stereo unspecified),nt,nt,nt,-16,nt,nt
CN(C)c1cc(Nc2ccc(O)cc2)c([N+](=O)[O-])c2nonc12,0%,0%,-14%,10,-7%,?
CCCN1C2CCCC1CC(NC(=O)c1cccc([N+](=O)[O-])c1)C2 (stereo unspecified),nt,5%,10µM*,2,0%,?
OCC1O[C@H]([S-])[C@H](O)[C@@H](O)[C@@H]1O.[Au+] (stereo partly specified),nt,nt,nt,-18,nt,nt
COC(=O)CCCCC1SCC2NC(=O)NC21O (stereo unspecified),nt,4%,3%,-4,-2%,0.71µM*
COC(=O)[C@@]1(Cc2ccccc2)[C@H]2c3cc(C(=O)N4CCCC4)n(Cc4cccc5ccccc45)c3C[C@H]2CN1C(=O)c1ccccc1,-13%,nt,nt,nt,nt,nt
